# Laboratory results published in PMC12670160, “A drug-repurposing screen of FDA- and EMA-approved drugs identifies two NF-κB inhibitors active against eumycetoma” (Journal of Antimicrobial Chemotherapy, 2025).
# Structures can show the parent of a compound that is named as a salt. Where two headings read alike, the source gives them in different places. Screen size: about 5,300 compounds; about 130 (2.5%) showed an effect of 50% or more. Only a selection was taken, and strong results are over-represented in it overall. Peptide text beside a SMILES is read from it.
# Tested on: M. mycetomatis strain mm55
# Conditions: primary screen, metabolic activity vs growth control, 96 h, 2 µM, inhibitor
# [1] = Madurella mycetomatis metabolic activity at 2µM (%)
Compound,% viability [%],% viability [1] [%]
"COc1ccc(/C=C/C(=O)O)cc1 [ONC0003824, trans4methoxycinnamicacid]",65.15,
"O=C(O)CN(CCN(CC(=O)O)CC(=O)O)CCN(CC(=O)O)CC(=O)O [ONC0005432, gadopenteticacid]",,103.1
"COc1cc2c(NC3CCN(C)CC3)nc(N3CCCN(C)CC3)nc2cc1OCCCN(C)C [ONC0000276, unc0224]",85.54,
"CCCCC(=O)O[C@H]1CC[C@H]2[C@@H]3CCc4cc(O)ccc4[C@H]3CC[C@]12C [ONC0000727, estradiol valerate]",49.76,
"C[C@@H](O[C@H]1OCCN(Cc2nc(O)n(P(=O)(O)O)n2)[C@H]1c1ccc(F)cc1)c1cc(C(F)(F)F)cc(C(F)(F)F)c1 [ONC0004322, fosaprepitant dimeglumine salt]",108.4,
"Nc1ncnc2c1c(-c1cccc(OCc3ccccc3)c1)cn2C1CC(CN2CCCC2)C1 (stereo in doubt) [ONC0000263, nvpadw742]",57.9,
"CC[C@@]1(O)C(=O)OCc2c1cc1n(c2=O)Cc2cc3c(N)cccc3nc2-1 [ONC0005467, 9aminocamptothecin]",102.4,
"CNc1nc(-c2ccc3c(N)n[nH]c3c2)cc(N2C[C@@H](C(=O)NC3CCCCC3)CC[C@H]2C)n1 [ONC0002484, gsk2334470]",37.41,
"CCC(=O)NO [ONC0002308, zami633]",45.69,
"O=C(Nc1ccc(Cl)nc1)c1ccc(Cl)cc1 [ONC0002468, ica110381]",70.91,
"CC(CN(C)C)CN1c2ccccc2Sc2ccccc21 (stereo not drawn) [ONC0003228, trimeprazine tartrate]",,94.09
"CCCCOc1ccc(CC(=O)NO)cc1 [ONC0000683, bufexamac]",91.55,
"C=Cc1c(C)c2cc3nc(c(CC(=O)O)c4[nH]c(cc5nc(cc1[nH]2)C(C)=C5CC)c(C)c4C(=O)O)C(CCC(=O)O)C3C (stereo not drawn) [ONC0000409, chlorophyllin chlorin e6]",49.9,
"CN(C)c1ccc(C(=C2C=CC(=[N+](C)C)C=C2)c2ccc(N(C)C)cc2)cc1 [ONC0000415, gentian violet]",35.99,
"CCn1c(=O)n([C@H]2CCCN(c3nccc(-c4cc5ccccc5o4)n3)C2)c2ccccc21 [ONC0001458, tcf2]",58.53,
"CCCC[C@H](NC(C)=O)C(=O)N[C@H]1CC(=O)NCCCC[C@@H](C(=O)O)NC(=O)[C@H](Cc2c[nH]c3ccccc23)NC(=O)[C@H](CCCN=C(N)N)NC(=O)[C@@H](Cc2ccccc2)NC(=O)[C@H](Cc2cnc[nH]2)NC1=O [ONC0002156, bremelanotide acetate]",73.73,
"CCO/N=C(/C(=O)N[C@@H]1C(=O)N2C(C(=O)O)=C(Sc3nc(-c4cc[n+](C)cc4)cs3)CS[C@H]12)c1nsc(NP(=O)(O)O)n1 [ONC0002991, ceftarolinefosamil]",80.17,
"O=C1NCN(c2ccccc2)C12CCN(CCCC(c1ccc(F)cc1)c1ccc(F)cc1)CC2 [ONC0003520, fluspirilene]",48.06,
"CO/N=C(/C(=O)NC1C(=O)N2C(C(=O)O)=C(C[N+]3(C)CCCC3)CSC12)c1csc(N)n1 (stereo not drawn) [ONC0000506, cefepime hydrochloride]",66.95,
"O=C(O)Cc1ccc(OCc2ccccc2)c(Cl)c1 [ONC0002166, benzofenac]",78.33,
"CCCN1C[C@@H](NS(=O)(=O)N(CC)CC)C[C@@H]2Cc3c(O)cccc3C[C@H]21 [ONC0000942, quinagolide hydrochloride]",65.37,

Compound,% viability [%],% viability [1] [%]
"Cc1ccc(NC2=CC(=O)c3sc(C)nc3C2=O)cc1 [ONC0003545, ryuvidine]",94.75,
"O=C1CN(/N=C/c2ccc(-c3ccc([N+](=O)[O-])cc3)o2)C(O)=N1 [ONC0003073, dantrolene]",104.9,
"COc1cccc2c1C(=O)c1c(O)c3c(c(O)c1C2=O)C[C@@](O)(C(C)=O)C[C@@H]3O[C@H]1C[C@H](N)[C@H](O)[C@H](C)O1 [ONC0001686, daunorubicin]",72.25,
"COc1ccc(NS(=O)(=O)c2sc3ccc(Cl)cc3c2C)cc1N1CCNCC1 [ONC0005236, sb 271046]",123.6,
O=C(Nc1ccc([N+](=O)[O-])cc1Cl)c1cc(Cl)ccc1O [niclosamide],70.84,
"C=CC1=C(C)c2cc3[nH]c(cc4nc(cc5[nH]c(cc1n2)c(C)c5CCC(=O)O)C(CCC(=O)O)=C4C)c(C)c3C=C [ONC0000685, protoporphyrin ix]",98.29,
"COc1ccc(NS(=O)(=O)c2ccc(N)cc2)nn1 [ONC0000622, sulfamethoxypyridazine]",113.3,
"c1ccc(C(O[C@@H]2CCCN(CCc3ccc4c(c3)OCO4)C2)c2ccccc2)cc1 [ONC0003094, zamifenacin]",77.83,
"COc1ccc(NS(=O)(=O)c2ccc(N=Nc3ccc(O)c(C(=O)O)c3)cc2)nn1 [ONC0003399, salazodine]",47.95,
"O=C(NCc1cccc(O)c1)Nc1nc(-c2ccncc2)cs1 [ONC0005121, rki1447]",,69.4
"Nc1nc2c(c(=O)[nH]1)NC(CNc1ccc(C(=O)N[C@@H](CCC(=O)O)C(=O)O)cc1)CN2 (stereo partly drawn) [ONC0005519, tetrahydrofolicacid]",129.8,
"O=C(Nc1cnc(Cl)nc1)c1ccc(F)c(F)c1 [ONC0001921, ica069673]",29.87,
"C/C(=N\NC(=N)N)c1cc(NC(=O)CCCCCCCCC(=O)Nc2cc(/C(C)=N/NC(=N)N)cc(/C(C)=N/NC(=N)N)c2)cc(/C(C)=N/NC(=N)N)c1 [ONC0003851, semapimod]",78.92,
CC(=O)Nc1ccc(C(=O)NC(C)(C)C)cc1 [ONC0002880],98.46,
"Ac-PHSCN-NH2 [ONC0000745, atn161 trifluoroacetate salt]",72.86,
"OCC(O)COc1ccc(Cl)cc1 (stereo not drawn) [ONC0002159, chlorphenesin]",67.41,
"O=C(COc1ccc(C(=O)c2ccccc2)cc1)NC1CCN(Cc2ccccc2)CC1 [ONC0000156, adiporon]",92.46,
"CCOC(=O)Nc1nc2ccccc2[nH]1 [ONC0004223, lobendazole]",137.9,
"COc1cc2c(NC3CCN(C)CC3)nc(N3CCCN(C)CC3)nc2cc1OCCOCCN(C)C [ONC0002054, unc0321]",65.32,
"CCCCN(CCCC)CC(O)c1cc(Cl)cc2c1-c1ccc(Cl)cc1/C2=C/c1ccc(Cl)cc1 (stereo not drawn) [ONC0000941, lumefantrine]",75.53,
"CC(=O)Nc1ccc(OCC(O)CNC(C)C)cc1 (stereo not drawn) [ONC0002176, practolol]",73.91,

Compound,% viability [%],% viability [1] [%]
"CCOC(=O)c1ccc(N)cc1 [ONC0003279, benzocaine]",69.74,
"O=C(O)/C=C\c1c[nH]cn1 [ONC0002668, cisurocanic acid]",45.73,
"Nc1nc(O)c2ncn(COC(CO)CO)c2n1 [ONC0003983, ganciclovir hydrate]",92.25,
"Cc1csc2c(N[C@@H](C)CN3CCN(S(=O)(=O)c4ccc(Cl)c(Cl)c4)CC3)ncnc12 [ONC0001129, lpa2 antagonist 1]",45.06,
"C[N+](C)(C)[C@@H](Cc1c[nH]c(=S)[nH]1)C(=O)O [ONC0003509, lergothioneine]",51.74,
"CC(=O)OCC1=C(C(=O)O)N2C(=O)[C@@H](N)[C@H]2SC1 [ONC0004514, 7aminocephalosporanic acid]",52.68,
Cc1ccc(S(=O)(=O)/C=C/C#N)cc1 [bay117082],112.1,
"CC(C)Oc1cccc(CC(=O)N2CCC[C@](CC[N+]34CCC(c5ccccc5)(CC3)CC4)(c3ccc(Cl)c(Cl)c3)C2)c1 [ONC0001589, sr140333]",65.88,
"COc1cccc(/C=N/C=N/c2cccc(OC)c2)c1 [ONC0002505, dmeob]",75.27,
"C[C@]12C=CC(=O)C=C1CCC1C2[C@@H](O)C[C@@]2(C)C1CC[C@]2(O)C(=O)COP(=O)(O)O (stereo partly drawn) [ONC0004116, prednisolone sodium phosphate]",116.3,
"COc1ccc(NS(=O)(=O)c2ccc(I)cc2)cc1N1CCN(C)CC1 [ONC0001661, sb258585]",76.38,
"CC(=O)OC[C@H](N)C(=O)O.Cl [ONC0000420, oacetyllserine hcl]",77.43,
Oc1c(Br)cc(Br)c2cccnc12 [Broxyquinoline],5.699,
"CCOc1ccc2nc(SCCN3CCOCC3)[nH]c2c1 [ONC0001849, fabomotizole hydrochloride]",108.3,
"CC(O)c1cc(C(=O)N[C@@H](C)Cn2ccc(-c3ccc(C#N)c(Cl)c3)n2)[nH]n1 (stereo partly drawn) [ONC0005059, odm201]",86.36,
"O=C1c2ccccc2C(=O)c2ccccc21 [ONC0002912, anthraquinone]",73.56,
"C[N+]1(C)C2CCC1CC(OC(=O)C(CO)c1ccccc1)C2 (stereo not drawn) [ONC0003986, methylatropine nitrate]",73.02,
"CS(=O)(=O)c1ccc(Oc2cc(F)cc(C#N)c2)c2c1[C@H](O)C(F)(F)C2 [ONC0001118, pt2385]",47.48,
"CC(C)CC1NC(=O)C(C(C)C)NC(=O)C2CCCN2C(=O)C(CC(=O)O)NC(=O)C(Cc2c[nH]c3ccccc23)NC1=O (stereo not drawn) [ONC0004583, bq123] (cyclo(DPVLW); configuration not given here)",106.9,
"C=CC(=O)N1CCCC(n2c(=O)n(-c3ccc(Oc4ccccc4)cc3)c3c(N)ncnc32)C1 (stereo not drawn) [ONC0004392, ono4059]",98.71,
"CC(=O)N[C@@H](CS)C(=O)O [ONC0000337, acetylcysteine]",67.99,
